Test results from the supplement of paper PMC13380429.

These molecules were tested on Vero E6 infected with SARS-CoV-2 (assay: morphology score (similarity to uninfected cells); higher = more like uninfected cells). Settings: 24 h.
`C=CCN1CC[C@]2(C)c3cc(O)ccc3C[C@H]1[C@H]2C` (10 µM) showed a morphology score of 0.112. `CC(=O)O[C@@H]1C[C@H]2C(C)(C)C(=O)C=C[C@]2(C)[C@H]2CC[C@@]3(C)[C@H](c4ccoc4)OC(=O)[C@H]4O[C@]43[C@@]21C` [gedunin] (10 µM) showed a morphology score of 0.145. In the case of `CC1(C)O[C@@H]2C[C@H]3[C@@H]4CCC5=CC(=O)C=C[C@]5(C)[C@@]4(F)[C@@H](O)C[C@]3(C)[C@]2(C(=O)CO)O1` (10 µM), the morphology score was 0.0142. For `CC(C)C[C@H](NC(=O)CNC(=O)c1cc(Cl)ccc1Cl)B1OC(=O)C(CC(=O)O)(CC(=O)O)O1` [ixazomib-citrate] (0.833333 µM), the morphology score was 0.101.

These molecules were tested on Vero E6 infected with SARS-CoV-2 (assay: SARS-CoV-2 infection rate relative to infected DMSO; higher = more infection, active = 60 or less). Settings: 24 h.
`Nc1nccc(/C=C/c2ccccc2)n1` (10 µM) was tested, and the SARS-CoV-2 infection rate was 93% (inactive). `O=C(O)CCc1nc(-c2ccccc2)c(-c2ccccc2)o1` [oxaprozin] (10 µM) was tested, and the SARS-CoV-2 infection rate was 116% (inactive). For `O=C1CNC(=O)CN1` [piperazinedione] (0.833333 µM), the SARS-CoV-2 infection rate was 106% (inactive). `O=C(NC1CCOCC1)c1ccc(-c2cc(-c3c[nH]nc3-c3ccccn3)ccn2)cc1` (10 µM) was tested, and the SARS-CoV-2 infection rate was 114% (inactive). For `Cn1cnc(N)c2ncnc1-2` [3-methyladenine] (10 µM), the SARS-CoV-2 infection rate was 93% (inactive). For `CCCC[C@@]1(C2CCCC2)Cc2cc(OCCCC(=O)O)c(Cl)c(Cl)c2C1=O` (10 µM), the SARS-CoV-2 infection rate was 92.5% (inactive). In the case of `CCCOc1ccc(S(=O)(=O)N2CCN(CCO)CC2)cc1-c1nc2c(CCC)cn(CC)c2c(=O)[nH]1` [mirodenafil] (10 µM), the SARS-CoV-2 infection rate was 95.5% (inactive). `C[C@]12CCC(=O)C=C1C=C[C@@H]1[C@@H]2CC[C@@]2(C)[C@H]1CC[C@@]2(O)CCC(=O)O` [potassium-canrenoate] (10 µM) was tested, and the SARS-CoV-2 infection rate was 114% (inactive).
